Laboratory results taken from PubChem BioAssay (NCI).
About 83,000 compounds went through this panel and 20% of them were active in at least one assay; those are over-represented in the sample as a whole.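 48-hour exposure, single concentration, 96-well plates; percent growth endpoint where 0 means no net growth. Active: below 10.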 Activity calls are given as the source filed them.

The molecules below were run on A549/ATCC NSCLC (assay: NCI-60 one-dose screen, 48 h (100 = growth as untreated, 0 = no growth, -100 = all killed)). Conditions: 10 µM unless noted.
O=C(Cc1ccc(F)c(Cl)c1)Nc1cc(C2(C(F)(F)F)CC2)nn1CC1CCCCC1 was tested, and the growth was 9.72% (active). For O=C(S)CNC(=O)c1ccccc1, the growth was 99.8% (inactive). In the case of COc1cc(CCC[P+](c2ccccc2)(c2ccccc2)c2ccccc2)c(OC)c(OC)c1OC, the growth is reported as 78.2% (inactive). With COc1cc2cc(Oc3ccc(NC(=O)Nc4ccc(Cl)c(C(F)(F)F)c4)cc3)c(C)nc2cc1OCCN1CCOCC1 the growth was 12.7% (inactive). With Cc1cc2nc3cc(C)c(N)cc3[n+](-c3ccccc3)c2cc1N the growth was 75.1% (inactive). In the case of CN1CCN(c2ccc(-c3cc4c(Nc5ccc(F)c(Cl)c5)ncnn4c3)cc2)CC1, the growth is reported as 71.4% (inactive). For COc1ccc(S(=O)(=O)n2cc(C3OC(c4cc(OC)c(OC)c(OC)c4)=NN3C(C)=O)c3ccccc32)cc1OC (stereo not drawn), the growth was 98.3% (inactive). For COc1nc2ccc(C)cc2cc1-c1nc2c(cnn2-c2ccccc2)c(=O)[nH]1, the growth was 84.3% (inactive). For Cc1cccc2c3c(sc12)C(c1ccc(Cl)cc1)C(C#N)=C(N)O3 (stereo not drawn), the growth was 30.1% (inactive). For CN(C)c1ccc2nc3ccc(=[N+](C)C)c([N+](=O)[O-])c-3sc2c1, the growth was 26.3% (inactive). In the case of Cc1ccc(C(=O)N/N=C/c2cccc(Oc3ccccc3)c2)cn1, the growth is reported as 54.1% (inactive). Cc1c(C(=O)N[C@@H](Cc2ccccc2)C(=O)C(=O)NCc2ccc(F)cc2)[nH]c2ccccc2c1=O was tested, and the growth was 97.3% (inactive). For Cc1c(C(=O)NCCCc2ccccc2)sc2ncc(-c3ccc(Br)cc3)n12, the growth was 108% (inactive). For COc1ccc(-c2conc2-c2ccccc2)cc1, the growth was 23.3% (inactive). For Cc1ccccc1C(=O)NN, the growth was 89.2% (inactive). With CCS(=O)(=O)c1ncnc2nc[nH]c12 the growth was 89.4% (inactive). In the case of CCCCC[C@H](O)C/C=C1/C(=O)C=C[C@@H]1C/C=C\CCCC(=O)O, the growth is reported as 81% (inactive). C=C1CC[C@H](C(C)C)[C@@H]2[C@H]1[C@H]1CC(=C)[C@@H](O)CC[C@@](C)(O)[C@@H]2O1 was tested, and the growth was 86.2% (inactive). With COc1ccc(-c2[nH]c3ccc(OC)cc3c2/C=C(\C#N)S(=O)(=O)c2ccccc2)cc1 the growth was 23.5% (inactive). For COc1ccc(C(=O)n2nc(-c3ccccc3)nc2N)cc1OC, the growth was 95.1% (inactive). With O=c1ccn(Cc2cn(-c3c4ccccc4nc4ccccc34)nn2)c(=O)[nH]1 the growth was 91.2% (inactive). CC/C=C\C[C@@H](O)C/C=C1/C(=O)C=C[C@H]1C/C=C\CCCC(=O)OC was tested, and the growth was -16.6% (active). CCCCn1c(=O)c(-c2cc(-c3ccc(Cl)cc3)nc(-c3ccc(Cl)cc3)c2)cc2cc(Cl)ccc21 was tested, and the growth was 101% (inactive). With Cc1nc2cnc(N)c(C#Cc3cncc(C(=O)Nc4ccc(CN5CCN(C)CC5)c(C(F)(F)F)c4)c3)c2nc1C the growth was 2.19% (active). For O=C1/C(=C/c2ccc(F)cc2)Sc2c(Br)cccc21, the growth was 68.9% (inactive). For Cc1ccc(-c2nc(N3CCN(C(=O)c4ccc(OC(F)(F)F)cc4)CC3)c3ccccc3n2)cc1, the growth was 71.6% (inactive). In the case of CCOC(=O)c1c2c(n(-c3ccc(C#N)cc3)c1-c1ccccc1)C=CCC2, the growth is reported as 91.1% (inactive). With CCOc1c(B(O)O)cccc1-c1nc2ccc3[nH]ncc3c2c2c1CCCC2 the growth was 64.5% (inactive). CCOC(=O)C1=C(N)Oc2c(sc3c(CC)cccc23)C1c1ccc(F)cc1 (stereo not drawn) was tested, and the growth was 47.4% (inactive). CCCCCCn1c(-c2ccc(C(=O)O/N=C(\N)c3ccc4ccccc4c3)cc2)nc(-c2ccccc2)c1-c1ccccc1 was tested, and the growth was -33.5% (active). In the case of C=C(C)C1CCC2(C)OC2C1 (stereo not drawn), the growth is reported as 127% (inactive). Clc1ccc(C(/C=C/c2sc(Cl)nc2Cl)=N/Nc2cc(Cl)cc(Cl)c2)cc1 was tested, and the growth was 103% (inactive). For c1ccc2c(-c3nc(-c4c[nH]c5ccncc45)cs3)c[nH]c2c1, the growth was 34.5% (inactive). For c1ccc(CO[C@H]2CO[C@H]3[C@@H]2OC[C@@H]3Oc2ccc(Nc3ncnc4ccsc34)cc2)cc1, the growth was 81.7% (inactive). In the case of COc1cc2cc(Oc3ccc(NC(=O)Nc4ccc(Cl)c(Cl)c4)cc3)c(C)nc2cc1OCCN1CCOCC1, the growth is reported as 76.7% (inactive). In the case of Cc1nc2ccccc2c(/C=C/c2ccccc2)c1C(=O)/C=C/c1ccc(C(F)(F)F)cc1, the growth is reported as 75.3% (inactive). With CCOC(=O)c1nc(Nc2ccc(C(C)=O)cc2)sc1C the growth was 94.3% (inactive). For CCOC(=O)Nc1ccc(-c2nc(-c3cccc(OCCN4CCOCC4)c3)c(-c3ccnc(Br)c3)[nH]2)cc1, the growth was 54.2% (inactive).
